Measured values published in ChEMBL document CHEMBL2218924, “A broad activity screen in support of a chemogenomic map for kinase signalling research and drug discovery” (Biochem J, 2013).

Key:
[1] = molecular target: T1, Testis-specific serine/threonine-protein kinase 1 (Homo sapiens) (UniProt Q9BXA7); settings: at 1 µM
T1 sequence (whole entry): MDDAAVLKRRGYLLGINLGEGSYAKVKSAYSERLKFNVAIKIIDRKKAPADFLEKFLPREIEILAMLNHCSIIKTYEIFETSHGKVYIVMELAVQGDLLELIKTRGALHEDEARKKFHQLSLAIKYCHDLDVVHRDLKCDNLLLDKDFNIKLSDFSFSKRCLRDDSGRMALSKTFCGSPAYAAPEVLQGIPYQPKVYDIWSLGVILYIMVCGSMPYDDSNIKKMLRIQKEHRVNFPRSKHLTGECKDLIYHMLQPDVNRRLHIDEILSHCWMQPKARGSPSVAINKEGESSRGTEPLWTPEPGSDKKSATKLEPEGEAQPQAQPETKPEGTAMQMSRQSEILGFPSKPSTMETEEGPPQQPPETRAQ

[2] = molecular target: T1, Testis-specific serine/threonine-protein kinase 1 (Homo sapiens); settings: at 10 µM
[3] = molecular target: T2, Testis-specific serine/threonine-protein kinase 2 (Homo sapiens) (UniProt Q96PF2); settings: at 10 µM
T2 sequence (whole entry): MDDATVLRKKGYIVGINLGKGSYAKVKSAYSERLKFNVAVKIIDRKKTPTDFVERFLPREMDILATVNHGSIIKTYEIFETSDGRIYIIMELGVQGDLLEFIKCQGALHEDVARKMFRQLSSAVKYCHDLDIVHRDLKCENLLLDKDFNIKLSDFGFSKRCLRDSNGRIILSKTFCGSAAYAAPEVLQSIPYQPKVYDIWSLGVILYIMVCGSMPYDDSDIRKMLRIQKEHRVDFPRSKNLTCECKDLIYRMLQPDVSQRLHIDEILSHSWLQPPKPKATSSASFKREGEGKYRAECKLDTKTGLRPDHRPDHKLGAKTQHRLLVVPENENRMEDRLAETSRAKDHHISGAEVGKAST

[4] = molecular target: T3, Tyrosine-protein kinase Tec (Homo sapiens) (UniProt P42680); settings: at 1 µM
T3 sequence (whole entry): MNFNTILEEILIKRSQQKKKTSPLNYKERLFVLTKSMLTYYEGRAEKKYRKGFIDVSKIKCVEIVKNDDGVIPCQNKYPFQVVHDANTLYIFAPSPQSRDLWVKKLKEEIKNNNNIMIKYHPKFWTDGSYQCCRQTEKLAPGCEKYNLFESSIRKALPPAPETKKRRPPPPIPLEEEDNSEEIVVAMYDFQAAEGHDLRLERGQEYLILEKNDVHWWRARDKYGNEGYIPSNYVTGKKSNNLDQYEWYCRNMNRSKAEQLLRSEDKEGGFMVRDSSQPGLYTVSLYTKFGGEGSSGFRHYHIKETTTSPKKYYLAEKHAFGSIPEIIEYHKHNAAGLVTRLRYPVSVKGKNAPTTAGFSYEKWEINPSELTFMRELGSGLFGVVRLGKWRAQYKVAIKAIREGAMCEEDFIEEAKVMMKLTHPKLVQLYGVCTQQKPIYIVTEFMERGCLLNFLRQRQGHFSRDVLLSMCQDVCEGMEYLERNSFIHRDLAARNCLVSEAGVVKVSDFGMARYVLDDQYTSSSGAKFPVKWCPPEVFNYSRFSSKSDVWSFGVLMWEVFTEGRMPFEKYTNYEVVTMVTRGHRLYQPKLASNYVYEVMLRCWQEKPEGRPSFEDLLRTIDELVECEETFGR

[5] = molecular target: T3, Tyrosine-protein kinase Tec (Homo sapiens); settings: at 10 µM
[6] = molecular target: Angiopoietin-1 receptor (Homo sapiens) (UniProt Q02763); settings: at 1 µM
[7] = molecular target: Angiopoietin-1 receptor (Homo sapiens) (UniProt Q02763); settings: at 10 µM
[8] = molecular target: High affinity nerve growth factor receptor (Homo sapiens) (UniProt P04629); settings: at 1 µM
[9] = molecular target: High affinity nerve growth factor receptor (Homo sapiens) (UniProt P04629); settings: at 10 µM
[10] = molecular target: BDNF/NT-3 growth factors receptor (Homo sapiens) (UniProt Q16620); settings: at 1 µM
[11] = molecular target: T4, Tyrosine-protein kinase TXK (Homo sapiens) (UniProt P42681); settings: at 1 µM
T4 sequence (whole entry): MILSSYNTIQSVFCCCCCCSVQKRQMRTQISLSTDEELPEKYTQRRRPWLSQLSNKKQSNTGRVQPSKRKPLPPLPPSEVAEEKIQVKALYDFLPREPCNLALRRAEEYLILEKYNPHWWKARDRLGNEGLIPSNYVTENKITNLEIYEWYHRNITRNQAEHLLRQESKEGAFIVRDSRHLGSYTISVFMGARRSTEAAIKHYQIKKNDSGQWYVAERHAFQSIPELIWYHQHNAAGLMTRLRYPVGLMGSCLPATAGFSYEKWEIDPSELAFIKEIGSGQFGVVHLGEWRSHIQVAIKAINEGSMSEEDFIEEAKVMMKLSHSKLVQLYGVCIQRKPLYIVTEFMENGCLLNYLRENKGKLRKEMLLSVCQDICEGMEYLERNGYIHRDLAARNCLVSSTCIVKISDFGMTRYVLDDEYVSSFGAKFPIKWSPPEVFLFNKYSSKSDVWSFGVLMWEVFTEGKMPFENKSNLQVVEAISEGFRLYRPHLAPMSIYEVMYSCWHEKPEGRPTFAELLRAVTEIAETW

[12] = molecular target: T4, Tyrosine-protein kinase TXK (Homo sapiens); settings: at 10 µM
[13] = molecular target: T5, Serine/threonine-protein kinase ULK2 (Homo sapiens) (UniProt Q8IYT8); settings: at 1 µM
T5 sequence (whole entry): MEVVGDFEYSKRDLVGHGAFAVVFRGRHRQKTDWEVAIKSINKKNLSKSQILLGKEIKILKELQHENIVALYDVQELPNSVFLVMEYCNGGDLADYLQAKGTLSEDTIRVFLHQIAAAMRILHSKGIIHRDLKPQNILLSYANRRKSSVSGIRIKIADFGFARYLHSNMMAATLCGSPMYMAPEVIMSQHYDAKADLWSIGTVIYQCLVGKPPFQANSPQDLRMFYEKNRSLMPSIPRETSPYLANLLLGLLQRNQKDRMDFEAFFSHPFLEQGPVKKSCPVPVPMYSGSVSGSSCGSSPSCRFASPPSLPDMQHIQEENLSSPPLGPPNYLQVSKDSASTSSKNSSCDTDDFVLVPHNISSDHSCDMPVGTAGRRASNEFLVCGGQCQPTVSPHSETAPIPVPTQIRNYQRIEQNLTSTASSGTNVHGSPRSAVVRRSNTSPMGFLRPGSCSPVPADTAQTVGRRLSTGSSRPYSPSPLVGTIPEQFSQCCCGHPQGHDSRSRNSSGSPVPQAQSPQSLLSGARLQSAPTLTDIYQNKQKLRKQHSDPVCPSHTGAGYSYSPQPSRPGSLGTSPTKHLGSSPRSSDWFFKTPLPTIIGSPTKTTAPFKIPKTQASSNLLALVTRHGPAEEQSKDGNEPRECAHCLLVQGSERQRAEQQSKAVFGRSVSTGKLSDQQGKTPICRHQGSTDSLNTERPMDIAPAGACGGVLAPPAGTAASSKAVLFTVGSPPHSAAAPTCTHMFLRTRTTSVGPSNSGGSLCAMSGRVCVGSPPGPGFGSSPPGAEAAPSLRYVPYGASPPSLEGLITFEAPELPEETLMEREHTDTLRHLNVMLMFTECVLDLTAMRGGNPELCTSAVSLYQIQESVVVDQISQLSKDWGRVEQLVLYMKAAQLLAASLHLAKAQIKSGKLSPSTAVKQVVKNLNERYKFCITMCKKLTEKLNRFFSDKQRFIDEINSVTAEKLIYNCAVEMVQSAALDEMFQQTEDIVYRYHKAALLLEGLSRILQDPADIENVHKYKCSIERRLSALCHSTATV

[14] = molecular target: T5, Serine/threonine-protein kinase ULK2 (Homo sapiens); settings: at 10 µM
[15] = molecular target: T6, Serine/threonine-protein kinase ULK3 (Homo sapiens) (UniProt Q6PHR2); settings: at 1 µM
T6 sequence (whole entry): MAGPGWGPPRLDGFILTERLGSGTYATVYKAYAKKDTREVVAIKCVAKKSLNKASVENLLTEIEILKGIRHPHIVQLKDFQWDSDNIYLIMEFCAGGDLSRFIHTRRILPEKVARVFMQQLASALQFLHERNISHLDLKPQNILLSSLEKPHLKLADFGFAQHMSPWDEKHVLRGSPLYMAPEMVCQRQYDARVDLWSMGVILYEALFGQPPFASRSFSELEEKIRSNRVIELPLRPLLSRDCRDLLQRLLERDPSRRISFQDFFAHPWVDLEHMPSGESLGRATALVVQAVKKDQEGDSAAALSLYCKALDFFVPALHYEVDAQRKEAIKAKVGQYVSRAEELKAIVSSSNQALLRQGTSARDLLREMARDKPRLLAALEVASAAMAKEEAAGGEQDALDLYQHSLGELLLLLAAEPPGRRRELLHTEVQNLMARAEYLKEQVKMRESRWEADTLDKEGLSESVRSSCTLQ

[16] = molecular target: T6, Serine/threonine-protein kinase ULK3 (Homo sapiens); settings: at 10 µM
[17] = molecular target: Serine/threonine-protein kinase VRK2 (Homo sapiens) (UniProt Q86Y07); settings: at 1 µM
[18] = molecular target: Serine/threonine-protein kinase VRK2 (Homo sapiens) (UniProt Q86Y07); settings: at 10 µM
[19] = molecular target: Serine/threonine-protein kinase WNK2 (Homo sapiens) (UniProt Q9Y3S1); settings: at 1 µM;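 note: residual WNK2 kinase activity expressed as percent of uninhibited control, assayed in MOPS buffer at pH 7.0 containing EDTA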
[20] = molecular target: BDNF/NT-3 growth factors receptor (Homo sapiens) (UniProt Q16620); settings: at 10 µM

Chain of Serine/threonine-protein kinase WNK2 (Homo sapiens) (Q9Y3S1 whole entry): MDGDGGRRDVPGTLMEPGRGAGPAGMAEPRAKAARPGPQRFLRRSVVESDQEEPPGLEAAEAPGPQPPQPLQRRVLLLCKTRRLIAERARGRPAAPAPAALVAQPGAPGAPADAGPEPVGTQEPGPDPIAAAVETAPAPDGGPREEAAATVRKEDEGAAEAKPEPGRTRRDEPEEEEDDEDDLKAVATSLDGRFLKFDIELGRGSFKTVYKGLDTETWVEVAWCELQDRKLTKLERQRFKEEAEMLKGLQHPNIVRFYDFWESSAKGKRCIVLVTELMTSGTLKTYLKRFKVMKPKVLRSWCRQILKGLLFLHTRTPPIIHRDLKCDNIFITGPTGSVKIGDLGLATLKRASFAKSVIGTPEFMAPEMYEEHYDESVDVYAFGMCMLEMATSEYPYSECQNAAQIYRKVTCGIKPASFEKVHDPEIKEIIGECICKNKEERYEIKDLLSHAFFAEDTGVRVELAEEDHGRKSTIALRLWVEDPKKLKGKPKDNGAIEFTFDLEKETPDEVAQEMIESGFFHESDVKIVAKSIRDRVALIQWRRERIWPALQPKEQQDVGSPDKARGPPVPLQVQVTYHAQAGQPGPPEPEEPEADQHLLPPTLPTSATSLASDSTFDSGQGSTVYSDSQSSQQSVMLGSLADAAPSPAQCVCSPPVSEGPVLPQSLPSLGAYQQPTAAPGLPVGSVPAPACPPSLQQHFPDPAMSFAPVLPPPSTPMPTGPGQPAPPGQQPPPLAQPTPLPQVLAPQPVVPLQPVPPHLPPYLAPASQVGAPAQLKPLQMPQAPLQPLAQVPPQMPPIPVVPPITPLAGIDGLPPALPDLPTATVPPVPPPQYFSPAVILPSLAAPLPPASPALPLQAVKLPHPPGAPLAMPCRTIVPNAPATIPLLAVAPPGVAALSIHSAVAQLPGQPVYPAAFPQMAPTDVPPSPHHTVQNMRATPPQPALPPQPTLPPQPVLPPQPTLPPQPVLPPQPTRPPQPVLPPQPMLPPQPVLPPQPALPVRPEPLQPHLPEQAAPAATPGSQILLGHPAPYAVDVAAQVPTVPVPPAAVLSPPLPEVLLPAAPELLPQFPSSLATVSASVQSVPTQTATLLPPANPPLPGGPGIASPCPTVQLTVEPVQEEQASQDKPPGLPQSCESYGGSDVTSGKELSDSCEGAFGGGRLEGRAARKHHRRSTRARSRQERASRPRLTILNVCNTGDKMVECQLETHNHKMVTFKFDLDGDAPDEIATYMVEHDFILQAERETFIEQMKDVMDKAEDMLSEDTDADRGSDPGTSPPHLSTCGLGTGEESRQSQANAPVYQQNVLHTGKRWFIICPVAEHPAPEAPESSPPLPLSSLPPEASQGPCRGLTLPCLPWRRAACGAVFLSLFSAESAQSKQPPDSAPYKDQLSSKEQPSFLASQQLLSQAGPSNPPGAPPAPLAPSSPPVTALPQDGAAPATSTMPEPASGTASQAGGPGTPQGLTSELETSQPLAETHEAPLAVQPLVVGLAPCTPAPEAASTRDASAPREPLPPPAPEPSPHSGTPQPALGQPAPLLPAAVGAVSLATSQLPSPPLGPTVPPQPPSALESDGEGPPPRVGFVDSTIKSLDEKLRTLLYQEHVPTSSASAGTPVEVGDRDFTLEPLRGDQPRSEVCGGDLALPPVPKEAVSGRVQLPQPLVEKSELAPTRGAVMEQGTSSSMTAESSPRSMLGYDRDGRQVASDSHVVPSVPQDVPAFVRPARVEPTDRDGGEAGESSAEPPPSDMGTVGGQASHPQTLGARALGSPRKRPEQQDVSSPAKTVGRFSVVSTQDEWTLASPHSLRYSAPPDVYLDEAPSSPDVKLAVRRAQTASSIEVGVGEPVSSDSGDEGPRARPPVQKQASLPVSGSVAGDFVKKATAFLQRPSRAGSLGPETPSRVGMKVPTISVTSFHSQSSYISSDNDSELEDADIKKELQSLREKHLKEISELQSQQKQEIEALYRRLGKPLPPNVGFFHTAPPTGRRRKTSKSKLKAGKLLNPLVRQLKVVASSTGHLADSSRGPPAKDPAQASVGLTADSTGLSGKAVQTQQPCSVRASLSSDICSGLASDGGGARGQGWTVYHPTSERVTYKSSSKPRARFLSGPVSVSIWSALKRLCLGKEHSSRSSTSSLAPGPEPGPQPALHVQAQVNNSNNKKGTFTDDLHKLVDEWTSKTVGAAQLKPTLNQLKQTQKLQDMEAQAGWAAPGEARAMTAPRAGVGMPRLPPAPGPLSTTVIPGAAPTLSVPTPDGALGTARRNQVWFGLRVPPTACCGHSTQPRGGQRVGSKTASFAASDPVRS
Chain of Serine/threonine-protein kinase VRK2 (Homo sapiens) (Q86Y07 whole entry): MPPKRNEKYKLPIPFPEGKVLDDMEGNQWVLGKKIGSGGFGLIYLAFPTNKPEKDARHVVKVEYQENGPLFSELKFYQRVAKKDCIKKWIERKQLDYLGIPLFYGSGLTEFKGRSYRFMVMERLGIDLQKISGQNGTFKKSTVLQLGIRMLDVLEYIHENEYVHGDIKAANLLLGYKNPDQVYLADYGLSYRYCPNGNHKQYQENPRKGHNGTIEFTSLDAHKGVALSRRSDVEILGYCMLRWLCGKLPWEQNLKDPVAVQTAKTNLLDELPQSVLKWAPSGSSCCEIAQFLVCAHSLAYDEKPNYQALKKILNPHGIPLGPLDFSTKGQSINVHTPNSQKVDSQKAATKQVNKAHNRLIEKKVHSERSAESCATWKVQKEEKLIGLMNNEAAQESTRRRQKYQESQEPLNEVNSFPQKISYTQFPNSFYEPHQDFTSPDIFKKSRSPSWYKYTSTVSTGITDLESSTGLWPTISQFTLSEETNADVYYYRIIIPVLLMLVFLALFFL
Chain of Angiopoietin-1 receptor (Homo sapiens) (Q02763 whole entry): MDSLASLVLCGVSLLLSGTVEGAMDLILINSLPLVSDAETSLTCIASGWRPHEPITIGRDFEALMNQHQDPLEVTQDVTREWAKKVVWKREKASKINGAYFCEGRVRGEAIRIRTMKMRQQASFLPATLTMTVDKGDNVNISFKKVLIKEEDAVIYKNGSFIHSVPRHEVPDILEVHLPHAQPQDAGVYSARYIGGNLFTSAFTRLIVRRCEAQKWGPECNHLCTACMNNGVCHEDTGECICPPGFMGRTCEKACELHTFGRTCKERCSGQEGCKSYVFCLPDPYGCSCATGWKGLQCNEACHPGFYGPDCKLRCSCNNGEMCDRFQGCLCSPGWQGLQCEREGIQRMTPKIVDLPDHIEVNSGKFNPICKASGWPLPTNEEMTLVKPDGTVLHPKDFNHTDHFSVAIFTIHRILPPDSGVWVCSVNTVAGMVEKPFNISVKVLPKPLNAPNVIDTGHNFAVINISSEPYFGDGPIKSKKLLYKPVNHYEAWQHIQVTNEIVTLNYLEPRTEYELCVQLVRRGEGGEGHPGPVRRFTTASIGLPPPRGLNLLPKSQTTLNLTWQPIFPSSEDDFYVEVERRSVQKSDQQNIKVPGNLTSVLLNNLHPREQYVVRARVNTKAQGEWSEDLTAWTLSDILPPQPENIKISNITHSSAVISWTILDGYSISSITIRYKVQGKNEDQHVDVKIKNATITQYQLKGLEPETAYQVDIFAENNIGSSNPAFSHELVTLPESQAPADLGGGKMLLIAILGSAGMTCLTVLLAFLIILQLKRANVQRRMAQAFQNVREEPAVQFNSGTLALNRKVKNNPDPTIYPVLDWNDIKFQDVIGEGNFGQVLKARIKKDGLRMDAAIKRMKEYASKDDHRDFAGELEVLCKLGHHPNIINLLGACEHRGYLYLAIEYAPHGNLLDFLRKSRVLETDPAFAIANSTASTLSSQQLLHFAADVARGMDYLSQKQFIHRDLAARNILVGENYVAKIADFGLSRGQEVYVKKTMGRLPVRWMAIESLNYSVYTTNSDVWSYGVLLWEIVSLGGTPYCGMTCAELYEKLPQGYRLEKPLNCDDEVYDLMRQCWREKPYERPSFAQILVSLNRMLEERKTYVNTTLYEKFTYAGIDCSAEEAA
Chain of BDNF/NT-3 growth factors receptor (Homo sapiens) (Q16620 32-822 limits assumed): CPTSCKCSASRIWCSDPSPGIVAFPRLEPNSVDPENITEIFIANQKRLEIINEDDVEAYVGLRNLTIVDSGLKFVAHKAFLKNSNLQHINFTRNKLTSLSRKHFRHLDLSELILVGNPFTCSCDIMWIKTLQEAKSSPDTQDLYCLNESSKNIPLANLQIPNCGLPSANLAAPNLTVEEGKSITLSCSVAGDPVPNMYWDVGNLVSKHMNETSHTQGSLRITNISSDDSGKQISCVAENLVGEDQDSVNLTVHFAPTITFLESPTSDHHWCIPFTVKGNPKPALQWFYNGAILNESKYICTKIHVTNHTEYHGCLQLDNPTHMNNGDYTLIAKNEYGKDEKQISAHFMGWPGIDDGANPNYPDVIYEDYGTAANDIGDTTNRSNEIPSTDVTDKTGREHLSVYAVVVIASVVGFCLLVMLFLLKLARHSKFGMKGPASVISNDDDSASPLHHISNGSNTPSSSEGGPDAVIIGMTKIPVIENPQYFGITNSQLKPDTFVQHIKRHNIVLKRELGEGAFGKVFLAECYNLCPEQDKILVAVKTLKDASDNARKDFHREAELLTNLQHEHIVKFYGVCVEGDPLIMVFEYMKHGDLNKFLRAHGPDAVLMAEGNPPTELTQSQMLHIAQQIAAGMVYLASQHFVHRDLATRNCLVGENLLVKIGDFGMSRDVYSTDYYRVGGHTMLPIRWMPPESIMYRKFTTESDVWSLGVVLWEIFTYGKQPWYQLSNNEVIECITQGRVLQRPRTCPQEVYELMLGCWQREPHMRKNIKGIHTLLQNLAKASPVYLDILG

Compound | residual activity [1] | residual activity [2] | residual activity [3] | residual activity [4] | residual activity [5] | residual activity [6] | residual activity [7] | residual activity [8] | residual activity [9] | residual activity [10] | residual activity [11] | residual activity [12] | residual activity [13] | residual activity [14] | residual activity [15] | residual activity [16] | residual activity [17] | residual activity [18] | residual activity [19] | residual activity [20]
CO[C@H]1C[C@@H]2CC[C@@H](C)[C@@](O)(O2)C(=O)C(=O)N2CCCC[C@H]2C(=O)O[C@H]([C@H](C)C[C@@H]2CC[C@@H](O)[C@H](OC)C2)CC(=O)[C@H](C)/C=C(\C)[C@@H](O)[C@@H](OC)C(=O)[C@H](C)C[C@H](C)/C=C/C=C/C=C/1C | 86% | 80% | 106% | 96% | 90% | 79% | 96% | 89% | 41% | 102% | 109% | 111% | 91% | 98% | 100% | 94% | 97% (inactive) | 97% | 96% (inactive) | 
CC(=O)c1ccc(N2CCOCC2)cc1O | 98% | 94% | 104% | 104% | 91% | 79% | 83% |  |  | 84% | 85% | 86% | 106% | 90% | 106% | 90% | 107% (inactive) | 96% |  | 108%
CCOc1cc2ncnc(Nc3cccc(Br)c3)c2cc1OCC | 99% | 83% | 67% | 74% | 38% | 48% | 46% | 87% | 43% | 116% | 75% | 24% | 94% | 78% | 96% | 71% | 99% (inactive) | 74% | 102% (inactive) | 88%
CO[C@@H]1[C@H](N(C)C(=O)c2ccccc2)C[C@H]2O[C@]1(C)n1c3ccccc3c3c4c(c5c6ccccc6n2c5c31)C(=O)NC4 | 15% | 6% | 30% | 85% | 40% | 133% | 73% | 0% | -1% | 23% | 82% | 69% |  | 76% | 17% | 5% | 99% (inactive) | 94% | 90% (inactive) | -12%
COc1cc2ncc(-c3ccccc3)nc2cc1OC |  | 92% | 84% | 96% | 63% |  | 80% | 39% | -1% | 54% | 96% | 73% |  |  |  | 86% |  |  |  | 37%
Cc1cncc2cccc(S(=O)(=O)N3CCCN(C(=O)CN)C[C@H]3C)c12 | 95% | 79% | 94% | 100% | 77% | 78% | 40% | 64% | -1% |  | 100% | 91% | 93% | 47% | 97% | 59% | 94% (inactive) | 66% |  | 
O=C1Nc2ccccc2/C1=C1/Nc2ccccc2/C1=N\OCCC(O)CO (stereo unspecified) | 75% | 69% |  | 47% | 8% |  |  | -1% | 0% | -2% | 31% | 3% | 98% | 74% | 27% | 5% | 69% (inactive) | 26% | 71% (inactive) | 0%
